Compound activity (PubChem)
Most compounds without a hit are left out; they make up all but 6.8% or so of the library.
Pf Dd2 inh = blocks growth of Plasmodium falciparum Dd2 parasites. AID 1159554. P. falciparum Dd2 growth, SYBR Green, 72 h; stronger effect = lower value. activity change, % at 10 µM. hit rate 2.3% among 94,000; in the data active means activity change below about -80%; inconclusive means no clear call, values can overlap the other calls
T cruzi growth-1 = T. cruzi proliferation inhibition; hit rate 5.9% among 77,000; inhibition, % at 8.34 µM; T. cruzi beta-gal in NIH3T3, GalScreen luminescence, 90 h; AID 624255;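 active means mean inhibition above about 93%, with at least 55% of replicates each passing it, limit read from the data, passing the limit was not always enough; inconclusive means only one of those two conditions holds; inactive means neither condition holds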
C diff growth = C. difficile growth inhibition; hit rate 0.25% among 86,000; Clostridium difficile clinical isolate growth, OD600, 24 h; stronger effect = lower value; growth activity, negative = inhibition, % at 16 µg/mL (by protocol);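 active means mean growth activity at or below -80% and every replicate also at or below -80%; inconclusive means mean at or below -80% but some replicate above -80%; inactive means mean growth activity above -80%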;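 further: 0% = DMSO wells and -100% = levofloxacin 16 µg/mL wells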
T cruzi growth-2 = Trypanosoma cruzi proliferation inhibition; shares compounds with T cruzi growth-1; inhibition, % at 8.35 µM; T. cruzi beta-gal in NIH3T3, GalScreen luminescence, 90 h; hit rate 72% among 5,600; AID 651739;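 active means mean replicate inhibition above about 95% and at least 55% of replicates individually reaching it, limit read from the data; inconclusive means only one of the two criteria is met; inactive means neither criterion is met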
T cruzi growth-3 = inhibitors of T. cruzi proliferation. hit rate 21% among 5,600. inhibition, % at 2.09 µM. shares compounds with T cruzi growth-1. T. cruzi beta-gal in NIH3T3, GalScreen luminescence, 90 h;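 active means mean inhibition above about 95%, with at least 55% of replicates also reaching it, limit read from the data; inconclusive means meets just one of the two conditions; inactive means meets neither condition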;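 further: plate controls were neutral control median for no effect and positive control median for full effect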
NIH3T3 tox = kills mouse NIH/3T3 fibroblasts | cytotoxicity (signal decrease), % at 8.35 µM | shares compounds with T cruzi growth-1 | NIH/3T3 viability, CellTiter-Glo ATP luminescence, 90 h | AID 651742 | hit rate 14% among 5,600;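 active means mean signal decrease across replicates above about 35% based on untreated-well scatter, with enough replicates individually passing, limit read from the data; inconclusive means no rule stated though some were filed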;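 further: 0% = median of neutral control wells and 100% = median of positive control wells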
NIH3T3 tox 2 = cytotoxicity in mouse NIH/3T3 fibroblasts | shares compounds with T cruzi growth-1 | inhibition, % at 24.9 µM | NIH/3T3 viability, CellTiter-Glo ATP luminescence, 90 h | hit rate 56% among 5,600;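 active means mean loss of cell viability signal at or above a set limit, and enough replicates individually reaching it; inconclusive means meets only the mean limit or only the replicate share; inactive means meets neither condition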;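 further: 0% = median of neutral control wells and 100% = median of positive control wells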
Active calls of the source: *; ? = inconclusive; / = no result given.

SMILES	Pf Dd2 inh	T cruzi growth-1	C diff growth	T cruzi growth-2	T cruzi growth-3	NIH3T3 tox	NIH3T3 tox 2
C[C@@H]1CCCCO[C@@H](CN(C)C(=O)c2ccccc2)[C@H](C)CN([C@H](C)CO)C(=O)c2cc(NS(=O)(=O)c3ccc(Cl)cc3)ccc2O1	-29.8	98.0*	2.7	111.3*	32.4	21.2	-1.7
C[C@H]1CN([C@@H](C)CO)C(=O)c2cccc(NC(=O)Nc3cccc4ccccc34)c2O[C@@H]1CN(C)C(=O)Nc1ccc(F)cc1	-3.2	15.3	1.8	/	/	/	/
CC1C=NC(S(=O)(=O)N2CC[C@@H]3[C@@H](CO)N(C)c4ccc(-c5ccc(F)cc5)cc4[C@@H]32)=N1 (stereo partly drawn)	-17.3	63.9	-21.0	/	/	/	/
COc1ccc2c3c([nH]c2c1)[C@@H](CO)N(Cc1ccccc1)CC31CCN(C)CC1	-30.0	/	8.6	/	/	/	/
O=S(=O)(c1ccc(F)cc1)N1CCCCN2[C@H](CO)[C@H](c3ccc(-c4ccccc4F)cc3)[C@@H]2C1	18.0	110.6*	1.4	104.3*	74.5	24.1	93.6*
C[C@@H]1CN([C@H](C)CO)C(=O)Cc2cc(NC(=O)Nc3ccccc3)ccc2O[C@@H]1CN(C)Cc1ccc(-c2ccccc2)cc1	32.1	94.3	4.5	/	/	/	/
Cc1ccccc1-c1ccc([C@H]2[C@H](CO)N3CCCCN(C(=O)Nc4cccc(F)c4)C[C@@H]23)cc1	-8.9	80.0	46.8	/	/	/	/
C[C@@H]1CCCCO[C@H](CN(C)Cc2ccncc2)[C@@H](C)CN([C@@H](C)CO)C(=O)c2cc(NC(=O)NC3CCCCC3)ccc2O1	-30.7	48.5	-2.1	/	/	/	/
C[C@@H]1CN([C@@H](C)CO)S(=O)(=O)c2ccc(C#CC3CCCC3)cc2O[C@@H]1CN(C)S(C)(=O)=O	12.7	?	/	83.7	47.1	9.7	66.9*
C[C@H](CO)N1C[C@H](C)[C@@H](CN(C)Cc2ccncc2)Oc2cc(C#CC3CC3)ccc2S1(=O)=O	-7.1	75.8	-1.9	/	/	/	/
O=C(C[C@@H]1C[C@H]2c3cc(NC(=O)NC4CCCC4)ccc3O[C@H]2[C@@H](CO)O1)NCc1ccc(-c2ccccc2)cc1	6.5	84.6	5.6	/	/	/	/
CCCNC(=O)N1CC2(CCN(C(=O)C3CCCCC3)CC2)c2c([nH]c3cc(OC)ccc23)[C@H]1CO	-2.6	/	-8.0	/	/	/	/
CCCC(=O)Nc1ccc2c(c1)OC[C@H](C)N(CCC(F)(F)F)C[C@@H](C)[C@@H](OC)CN(C)C2=O	5.1	6.2	/	/	/	/	/
COc1ccccc1C#Cc1ccc2c(c1)O[C@H](CN(C)Cc1ccccc1)[C@H](C)CN([C@H](C)CO)S2(=O)=O	-39.8	120.9*	7.7	103.9*	87.0	-8.0	16.0
C[C@H]1CN([C@@H](C)CO)S(=O)(=O)c2ccc(C#Cc3ccc(F)cc3)cc2O[C@H]1CN(C)C(=O)NC1CCCC1	?	98.7*	-13.7	98.6*	112.8*	2.4	104.4*
C[C@@H]1CN([C@@H](C)CO)C(=O)Cc2cc(NC(=O)Cc3cn(C)c4ccccc34)ccc2O[C@@H]1CN(C)Cc1ccc(Cl)c(Cl)c1	-39.2	82.4	3.1	/	/	/	/
O=C(NCC1CC1)[C@@H]1[C@@H](CO)[C@@H]2Cn3c(cccc3=O)[C@H]1N2C(=O)c1cccnc1	7.6	65.6	-2.6	/	/	/	/
Cc1noc(C)c1NC(=O)Nc1ccc2c(c1)C(=O)N(C)[C@@H]1CC[C@@H](CC(=O)N(C)C)O[C@H]1CO2	1.5	-30.2	-3.4	/	/	/	/
CC(C)NC(=O)N(C)C[C@@H]1Oc2c(NC(=O)Nc3ccc(C(F)(F)F)cc3)cccc2C(=O)N([C@@H](C)CO)C[C@H]1C	-13.5	18.9	4.4	/	/	/	/
O=C(Nc1cccc(F)c1)N[C@@H]1CC[C@H](CCNS(=O)(=O)c2cccc(Cl)c2)O[C@H]1CO	-88.4*	114.7*	/	-26.6	-10.1	-20.3	-7.9
COc1ccc(NC(=O)Nc2ccc3c(c2)C(=O)N([C@H](C)CO)C[C@H](C)[C@H](CN(C)C(=O)Nc2ccc(C(F)(F)F)cc2)OCCCC[C@@H](C)O3)cc1	-26.9	/	-0.2	/	/	/	/
CC(C)NC(=O)Nc1ccc2c(c1)C(=O)N([C@@H](C)CO)C[C@@H](C)[C@@H](CN(C)S(=O)(=O)c1ccc(Cl)cc1)OCCCC[C@@H](C)O2	-70.2	107.6*	2.2	101.0*	41.4	-13.4	-0.2
